Assay outcomes: PubChem BioAssay, National Center for Advancing Translational Sciences (NCATS)
POLB inh – inhibitors of human DNA polymerase beta; Potency, µM (series often up to 114 µM), for the others: at the highest dose activity change, negative = inhibition, actives largely listed as inhibitors; P06746; 340,000 tested, 1.3% active; Pol beta primer extension/strand displacement, fluorescence kinetic; note: potency is the fitted concentration of half-maximal effect; % is set by controls: 0 for no effect and ±100 for the full control effect
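Preincubation: enzyme (10 nM) with compound, 15 min, RT. Reaction: substrate added to 50 nM final. Reads: 0 and 10 min. Analysis: normalized, Hill fit.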
WRN helicase inh – inhibitors of human WRN helicase. Q14191. WRN helicase unwinding, fluorescent forked duplex, kinetic. Potency, µM (titrated, usually from 114 µM), inactives show top-dose activity change, negative = inhibition, hits mostly inhibitors. 360,000 tested, 0.46% active. AID 651768; note: potency is the fitted concentration of half-maximal effect; % is set by controls: 0 for no effect and ±100 for the full control effect; nearly all actives have a fitted effect of over 55% in size
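Fluorescence dequenching readout, ex 525 nm/em 598 nm, kinetic mode: forked duplex DNA (100 nM final) with adjacent fluorophore and quencher unwound by WRN (20 nM final) with 2 mM ATP. Compound preincubation 15 min, room temperature.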
POLI inh – DNA polymerase iota (human) inhibition | Q9UNA4 | Pol iota fluorescent replication assay, 10 min | Potency, µM (series often up to 115 µM), for the others: top-dose activity, negative = inhibition, most hits filed as inhibitors | 390,000 tested, 1% active; note: potency is the fitted concentration of half-maximal effect
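Fluorescent replication assay read twice, at 0 min and 10 min after adding 50 nM (final) substrate. Enzyme (10 nM) and compounds were first incubated 15 min at room temperature; enzyme-free buffer wells were negative controls.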
Pol eta inh – blocks human DNA polymerase eta activity | recombinant Pol eta, fluorescent DNA replication assay | Potency, µM (highest dose often 114 µM), without a hit: at the top dose activity change, negative = inhibition, most hits filed as inhibitors | 390,000 tested, 1.2% active | AID 588591; note: potency is the fitted concentration of half-maximal effect; % is set by controls: 0 for no effect and ±100 for the full control effect
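Fluorescent replication assay: 50 nM final substrate added after a 15 min room-temperature compound preincubation with 10 nM enzyme. Signal taken at 0 min and again at 10 min.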
PI5P4Ka inh – blocks human PI5P4K alpha kinase activity; P48426; PI5P4Kalpha enzyme, ADP-Glo luminescence, 60 min; stronger effect = lower value; max response, %; 330,000 tested, 1.2% active; AID 652105; active = max response of -50% or lower; inconclusive = between -30% and -50%; inactive = -30% or higher; note: value at the top dose of about 77 µM; % is set by controls: 0 for no effect and ±100 for the full control effect
Target sequence (P48426 whole entry, looked up): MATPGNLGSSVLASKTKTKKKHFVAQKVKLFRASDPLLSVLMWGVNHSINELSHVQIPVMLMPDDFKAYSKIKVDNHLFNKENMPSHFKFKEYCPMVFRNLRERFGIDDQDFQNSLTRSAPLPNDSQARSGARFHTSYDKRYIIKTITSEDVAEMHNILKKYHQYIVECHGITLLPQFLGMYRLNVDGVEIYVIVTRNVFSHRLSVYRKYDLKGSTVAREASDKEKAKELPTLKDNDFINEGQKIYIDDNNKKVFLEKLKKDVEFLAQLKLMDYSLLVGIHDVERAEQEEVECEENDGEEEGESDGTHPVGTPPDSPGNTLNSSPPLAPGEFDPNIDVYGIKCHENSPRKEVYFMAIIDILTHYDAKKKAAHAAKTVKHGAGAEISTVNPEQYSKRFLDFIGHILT
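Quantitative HTS of the MLSMR library against PI5P4Kalpha with substrate. ATP added last at 5 microM final; room temperature, 60 minutes. Remaining ATP depleted, ADP converted and read as luminescence.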
Pol kappa inh – DNA polymerase kappa (human) inhibition | 400,000 tested, 0.53% active | Potency, µM (top dose mostly 107 µM), for inactives: at the highest dose activity, negative = inhibition, most hits filed as inhibitors | Q9UBT6 | AID 588579 | purified Pol kappa, fluorescent DNA synthesis assay, 10 min; note: potency is the fitted concentration of half-maximal effect; % is set by controls: 0 for no effect and ±100 for the full control effect
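Kinetic fluorescence screen: compound preincubated 15 min RT with 10 nM enzyme; 50 nM substrate (final) initiates; reads at 0/10 min.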
* = called active by the depositor; ? = inconclusive; nt = no result shown; [ ] = dose if it differs, or a comment. Most compounds without a hit are left out; they make up all but 2.8% or so of the library. Unless noted, calls come from the whole dose curve; as a rule, active = well fitted curve in the direction sought with a large enough effect; inconclusive = small, poorly fitted or top-dose-only effect, or another doubt; inactive = no such curve, though single readings can be large; an effect the other way counts as inactive or inconclusive.

SMILES	POLB inh	WRN helicase inh	POLI inh	Pol eta inh	PI5P4Ka inh	Pol kappa inh
O=C(NC1CCCCC1)c1c2c(nc3ccccc13)CCC2	20µM*	0%[11.6 µM]	79µM*	?	?	-19%
CCOc1ccccc1CNCc1c(C(=O)O)c(C)n(Cc2ccc(Cl)cc2)c1C	16%	nt	23%	-3%	nt	5%
COC/C=C/C1=CC2=CC(=O)C(C)(OC(=O)c3cnc4ccccc4n3)C(=O)C2=CN1CC1CC1 (stereo unspecified)	nt	-24%	?	?	-6	?
O=c1cc(-c2ccccc2)oc2c(O)c(O)ccc12	nt	nt	nt	nt	nt	8.9µM*
COC(=O)CCC(=O)OC1(C)C(=O)C2=CN(Cc3ccc(OC)cc3)C(c3ccc(OC)cc3)=CC2=C(Br)C1=O (stereo unspecified)	nt	2%	81%	-6%	-13	-12%
Cc1ccc(CCNS(=O)(=O)c2ccc3c(c2)CCN3C(=O)CCC(=O)O)cc1	3%	nt	13%	-10%	nt	-9%
COc1ccc(-c2nc(-c3ccccn3)ncc2S(C)(=O)=O)cc1	26%	-27%[57.1 µM]	17%	-14%	2	-1%
CC[n+]1c(/C=C/c2ccc(N(C)C)cc2)ccc2ccccc21	28µM*	?	-23%	?	-22	-36%
Oc1nc(Nc2ccc(Cl)cc2Cl)sc1/C=C1\C=Nc2ccccc21	?	?	?	14µM*	-57*	-26%
CCOc1ccc(-n2c(=S)sc3c(=O)[nH]c(SCC(=O)NCc4ccco4)nc32)cc1	35µM*	-24%	?	56µM*	nt	-32%
COc1ccc(N=Cc2cc(Cc3ccccc3Cl)cc([N+](=O)[O-])c2O)cc1OC	1%	2%	?	28µM*	?	-16%
O=C(O)C[C@@H]1C(=O)O[C@@H]2C(COC(=O)c3cc(O)c(O)c(O)c3)O[C@@H](OC(=O)c3cc(O)c(O)c(O)c3)[C@@H](OC(=O)c3cc(O)c(O)c4c3[C@H]1[C@H](O)C(=O)O4)[C@H]2OC(=O)c1cc(O)c(O)c(O)c1 (stereo partly specified)	0.18µM*	nt	nt	nt	nt	nt
Cc1ccc2ccc3cc(C(=O)Nc4ccc(C)c(F)c4)nc3c2[nH]1	?	nt	89µM*	-11%	nt	-15%
COc1ccc(-c2nnc(SCC(=O)NCc3ccco3)o2)cc1	-18%	-6%[57.1 µM]	-2%	0%	nt	-4%
Cc1cccc(N2CCN(c3nc4ccc(C)cc4n4cnnc34)CC2C)c1 (stereo unspecified)	0%	nt	13%	-21%	nt	-10%
O=C(O)CCc1ccc(-c2ccc(Cl)cc2)n1CCC(=O)O	9%	-13%	-3%	?	nt	3%[60.1 µM]
Nc1nc(SCC(=O)NCc2ccco2)[nH]c(=O)c1-c1ccccc1	1%	-11%	-39%	-4%	nt	0%
COc1ccc(NC(=S)NC(NC(=O)CCl)C(Cl)(Cl)Cl)c([N+](=O)[O-])c1 (stereo unspecified)	-7%	6%	?	50µM*	-55*	-15%
COc1ccc(/C=N/Nc2cc(C)nc3c(C)cccc23)cc1	25µM*	?	-13%	?	-9	-18%
COc1ccc(S(=O)(=O)Cc2ccc(C(=O)N3CCc4ccccc4C3)o2)cc1	-22%	-8%	13%	-9%	-26	3%
O=C(NC(NC(=O)c1ccccc1)c1ccccc1)c1ccccc1	1%	-4%	?	1%	nt	-16%
CSc1ccc(/C=N\Nc2nncn2N)cc1	3%	10%	5.6µM*	-22%	-2	-4%
O=C(CCN1CCCCC1)c1ccc2c(c1)OCCO2	38%	-11%	?	-5%	nt	3%
O=C(O)c1cc(-c2ccc(/C=N/N3C(=O)C4C5C=CC(CC5)C4C3=O)o2)ccc1Cl (stereo unspecified)	-22%	-3%	7%	50µM*	1	-18%
CCCCCCCCN1C(=O)[C@H](CC(=O)NCCCC)C[C@@]2(C(=O)OC)CC(C)(C)CC=C12	nt	-8%	nt	nt	0	nt
COc1cccc(CNC(=O)CCn2cnc3ccccc3c2=O)c1	14µM*	nt	?	-10%	nt	-5%[60.1 µM]
Cc1ccc(C(=O)N/N=C\C2CC=CCC2)cc1[N+](=O)[O-] (stereo unspecified)	29%	9%	29%	89µM*	-7	1%
S=C1NC2=C(CCC/C2=C\c2ccc(Cl)cc2)C(c2ccc(Cl)cc2)N1 (stereo unspecified)	-19%	-29%	171%	-13%	-14	-6%
O=C(Nc1ccc2oc(-c3ccccc3)nc2c1)c1cc(-n2cnnc2)ccc1Cl	?	-22%[57.1 µM]	35µM*	-24%	-4	-9%
